Laboratory results as given in PubChem BioAssay (NCI).
Compounds without any hit were thinned out: in the full panel of roughly 83,000, 20% have a hit.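 Step 1: grow cells in 96-well plates. Step 2: add test compound at a single concentration. Step 3: incubate 48 h. Step 4: record percent growth.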 Activity calls are given as the source filed them. The calls were made as follows: active = growth percent below 10; inactive = the rest.

How the values were obtained:
Experiment in all cases: NCI-60 one-dose screen, 48 h (100 = growth as untreated, 0 = no growth, -100 = all killed)
Conditions in all cases: 10 µM unless noted
NCI-H23 lung = tested on: NCI-H23 lung
NCI-H226 lung = tested on: NCI-H226 lung
NCI-H322M lung = tested on: NCI-H322M lung
HOP-62 NSCLC = tested on: HOP-62 NSCLC
NCI-H460 lung = tested on: NCI-H460 lung
HOP-92 NSCLC = tested on: HOP-92 NSCLC
NCI-H522 lung = tested on: NCI-H522 lung
A549/ATCC NSCLC = tested on: A549/ATCC NSCLC
786-0 renal = tested on: 786-0 renal
COLO 205 colon = tested on: COLO 205 colon
DU-145 prostate = tested on: DU-145 prostate
K-562 leukemia = tested on: K-562 leukemia
MALME-3M melanoma = tested on: MALME-3M melanoma
MDA-MB-231 breast = tested on: MDA-MB-231 breast
RXF 393 renal = tested on: RXF 393 renal
SF-268 CNS = tested on: SF-268 CNS
SF-295 CNS = tested on: SF-295 CNS
SF-539 CNS = tested on: SF-539 CNS
UACC-257 melanoma = tested on: UACC-257 melanoma
M14 melanoma = tested on: M14 melanoma

Measured: growth

Cc1cc(C)c2[nH]c(=O)c(C(c3nnnn3Cc3ccc4c(c3)OCO4)N3CCN(C)CC3)cc2c1 (stereo not given)
inactive: NCI-H23 lung 105% | NCI-H226 lung 102% | NCI-H322M lung 107% | HOP-62 NSCLC 111% | NCI-H460 lung 112% | HOP-92 NSCLC 99.9% | NCI-H522 lung 120% | A549/ATCC NSCLC 105% | 786-0 renal 97.9% | COLO 205 colon 114% | DU-145 prostate 103% | K-562 leukemia 107% | MALME-3M melanoma 110% | MDA-MB-231 breast 112% | RXF 393 renal 114% | SF-268 CNS 101% | SF-295 CNS 104% | SF-539 CNS 104% | UACC-257 melanoma 110% | M14 melanoma 111%

Cc1ccc(C(C)C)cc1Oc1cccc(-c2c(-c3ccc(C(F)(F)F)cc3)ncn2C2CCNCC2)n1
active: NCI-H23 lung -89% | NCI-H226 lung -78.4% | NCI-H322M lung -98.4% | HOP-62 NSCLC -82.7% | NCI-H460 lung -84.3% | HOP-92 NSCLC -85.8% | NCI-H522 lung -91.2% | A549/ATCC NSCLC -86.8% | 786-0 renal -90.8% | COLO 205 colon -87.5% | DU-145 prostate -83.5% | K-562 leukemia -60.7% | MALME-3M melanoma -86.6% | MDA-MB-231 breast -95.7% | RXF 393 renal -90.3% | SF-268 CNS -56.6% | SF-295 CNS -94.2% | SF-539 CNS -98.2% | UACC-257 melanoma -88.4% | M14 melanoma -97.2%

O=C(Nc1ccc(Br)cc1)Nc1ccc(-c2ccc3c(c2)NC(=O)/C3=C\c2ccc[nH]2)cc1
inactive: NCI-H23 lung 30.7% | NCI-H226 lung 66.2% | NCI-H322M lung 46.1% | HOP-62 NSCLC 53.1% | HOP-92 NSCLC 92.1% | NCI-H522 lung 24.1% | A549/ATCC NSCLC 37.7% | 786-0 renal 61% | COLO 205 colon 57.2% | DU-145 prostate 27.9% | K-562 leukemia 18.6% | MALME-3M melanoma 61.6% | MDA-MB-231 breast 66.3% | RXF 393 renal 25.3% | SF-268 CNS 40.3% | SF-295 CNS 22.9% | SF-539 CNS 26.5% | UACC-257 melanoma 75.4% | M14 melanoma 32.3%
active: NCI-H460 lung 8.75%

N#CC1=C(c2cccs2)Nc2c(c(-c3ccccc3)nn2-c2ccccc2)C12C(=O)Nc1ccccc12 (stereo not given)
active: HOP-62 NSCLC -20% | NCI-H460 lung 5.58% | HOP-92 NSCLC -13.1% | NCI-H522 lung 5.69% | A549/ATCC NSCLC 5.42% | 786-0 renal 1.25% | K-562 leukemia 9.66% | RXF 393 renal -13.4% | SF-539 CNS -45.2%
inactive: NCI-H23 lung 13.6% | NCI-H226 lung 12.8% | NCI-H322M lung 80.1% | COLO 205 colon 55.9% | DU-145 prostate 33.5% | MALME-3M melanoma 26.9% | MDA-MB-231 breast 34.2% | SF-268 CNS 54.3% | SF-295 CNS 40.3% | UACC-257 melanoma 88% | M14 melanoma 14.6%

O=CNc1cccc(-n2cnc3cc(-c4ccc(O)cc4)ccc32)c1
active: NCI-H226 lung -0.208% | NCI-H522 lung -6.53% | SF-539 CNS -6.56%
inactive: NCI-H23 lung 34.6% | NCI-H322M lung 68.1% | HOP-62 NSCLC 42.6% | NCI-H460 lung 16.7% | HOP-92 NSCLC 71.7% | A549/ATCC NSCLC 42.9% | 786-0 renal 39.1% | COLO 205 colon 39% | DU-145 prostate 43.7% | K-562 leukemia 12.2% | MALME-3M melanoma 42.8% | MDA-MB-231 breast 55.3% | RXF 393 renal 11% | SF-268 CNS 40.7% | SF-295 CNS 25.5% | UACC-257 melanoma 84.7% | M14 melanoma 57.2%

O=C(N/N=C/c1ccsc1)c1[nH]c2ccc(Br)cc2c1-c1ccccc1
active: NCI-H23 lung -78% | NCI-H226 lung -49.5% | NCI-H322M lung -7.27% | HOP-62 NSCLC -64.7% | NCI-H460 lung -72.5% | HOP-92 NSCLC -50.5% | NCI-H522 lung -70.9% | A549/ATCC NSCLC 3.43% | 786-0 renal -60.8% | COLO 205 colon -63.1% | DU-145 prostate -26.4% | K-562 leukemia 4.77% | MALME-3M melanoma -72.5% | MDA-MB-231 breast -69.9% | RXF 393 renal -47.5% | SF-268 CNS -56.1% | SF-295 CNS -87.5% | SF-539 CNS -95.5% | UACC-257 melanoma -51.9% | M14 melanoma -73.8%

CCOc1ccc(-c2cc(-c3cc(C(C)C)c(O)cc3C)nn2-c2ccc(S(N)(=O)=O)cc2)cc1
active: NCI-H522 lung 1.3%
inactive: NCI-H23 lung 27.6% | NCI-H226 lung 67.4% | NCI-H322M lung 66.6% | HOP-62 NSCLC 65.4% | NCI-H460 lung 23.9% | HOP-92 NSCLC 47.4% | A549/ATCC NSCLC 32% | 786-0 renal 37.1% | COLO 205 colon 131% | DU-145 prostate 34.6% | K-562 leukemia 12.4% | MALME-3M melanoma 65.8% | MDA-MB-231 breast 37.5% | RXF 393 renal 38.9% | SF-268 CNS 44.1% | SF-295 CNS 35.6% | SF-539 CNS 11.9% | UACC-257 melanoma 46.8% | M14 melanoma 49.3%
